Source: PubChem
MITF TRPM1 inh – reduces MITF-dependent TRPM1 promoter luciferase signal; SK-MEL-5 TRPM1 promoter luciferase, 24 h; inhibition, % at 12.5 µM; 330,000 compounds, 0.83% hits;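 active means mean inhibition across replicates of 60% or more, whatever share of single replicates reaches that level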
TWEAK Fn14 block – inhibitors of TWEAK-Fn14 interaction signaling | TWEAK-stimulated Fn14 reporter cells, luciferase luminescence, 8 h | inhibition, % at 10 µM | 360,000 compounds, 2% hits; in the data active means inhibition above about 50%
TROY NFkB inh – TROY signaling inhibition. Q293 LMP1-TROYcd NF-kB luciferase reporter, 4 h. inhibition, % at 10 µM. 360,000 compounds, 0.98% hits;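 active means compounds whose plate-normalised and pattern-corrected inhibition of the luciferase reporter signal at the single screening dose is 50% or more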
Shn3 3UTR inh – inhibitors of Schnurri-3 3'UTR reporter in osteoblasts | Clone20 osteoblast Shn3 3'UTR firefly luciferase, 24 h | inhibition, % at 12.5 µM | 360,000 compounds, 0.52% hits | AID 588674;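 active means mean inhibition of at least 75% with every replicate also reaching 75%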;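 further: 0% = median of neutral control wells and 100% = pilot-screen positive control compound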
HIF-2a block – blocks HIF-2a reporter activity. 360,000 compounds, 0.72% hits. 786-0 RCC cells HIF-2a reporter, luciferase luminescence, overnight. inhibition, % at 18.8 µM;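 active means inhibition of the luminescence signal of 40% or more relative to plate controls, in a single-dose primary screen at 18.75 µM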
LMP1 NFkB inh – reduces LMP1-driven NF-kappaB luciferase signal; LMP1-induced NF-kappaB luciferase reporter cells, luminescence; inhibition, % at 12.5 µM; 350,000 compounds, 0.69% hits; AID 504558; in the data active means inhibition above about 41%;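 further: 0% = neutral control wells and 100% = reference inhibitor control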
* hit, by the source's call; / = no result given. Most compounds without a hit are left out; they make up all but 3.4% or so of the library.

SMILES	MITF TRPM1 inh	TWEAK Fn14 block	TROY NFkB inh	Shn3 3UTR inh	HIF-2a block	LMP1 NFkB inh
CCCNC(=O)c1cc(C2CCCN(C(=O)c3cc(F)ccc3C)C2)on1 (stereo unspecified)	/	-5.2	-0.2	12.9	-4.6	/
S=C(NCC1CCCO1)N1CCN(c2nc(-c3ccc(Cl)cc3)cs2)CC1 (stereo unspecified)	27.0	63.9*	25.6	63.6	-10.6	19.4
COc1ccc(-c2nc(NC(=O)c3cc(C(C)(C)C)nn3C)sc2C)cc1	1.2	67.6*	30.2	72.7	-6.6	23.5
CCNC(=O)C1(C)CCN(C(=O)c2cccs2)C1 (stereo unspecified)	/	12.1	2.9	-7.0	5.3	/
CCOc1ccccc1/C=N/n1c(C2CCCCC2)n[nH]c1=S	11.2	-17.0	14.1	2.8	17.5	-0.2
COC1=CC(=O)C=C(OC)C1=O	53.9	28.2	-14.4	97.3*	6.3	82.6*
O=C(N[C@@H](Cc1ccccc1)C(=O)CCl)OCc1ccccc1	95.8*	48.5	0.3	16.8	-11.5	56.4*
Cc1nnc(N2C(=O)C(=O)/C(=C(\O)c3ccc4c(c3)CC(C)O4)C2c2ccccc2)s1 (stereo unspecified)	-22.4	34.7	57.2*	-23.4	-43.4	-6.2
Cc1ccc(OCC(=O)N2CCN(c3nnc(-c4ccc(C)cc4)c4ccccc34)CC2)cc1	3.9	51.1*	59.2*	55.5	10.2	19.6
O=C(CCl)NC1CCCc2ccccc21 (stereo unspecified)	15.1	50.0*	0.1	-19.5	15.5	-1.4
CC(c1ccccc1)c1nnc(NC(=O)Nc2ccccc2)s1 (stereo unspecified)	8.5	-17.2	-6.3	0.9	-205.9	-13.0
S=C(NCCCN1CCOCC1)N1CCN(c2nc(-c3ccccc3)cs2)CC1	8.1	-2.8	13.6	40.7	1.2	9.8
O=S1(=O)CCOC[C@H](Cc2ccccc2)N1Cc1cccc(C(F)(F)F)c1	-4.6	-1.4	11.5	-3.0	19.0	5.1
CN(CCNC(=O)c1cccc(N2CCCC2=O)c1)Cc1ccccc1	3.9	-24.6	1.4	0.9	6.0	5.4
CC1(C(=O)NCC2CC2)CCN1C(=O)C1(c2ccc(Cl)cc2)CC1 (stereo unspecified)	/	-10.7	0.4	16.4	14.6	/
CC=C1OC(n2cnc3c(N)ncnc32)C(O)C1O (stereo unspecified)	/	-12.2	5.4	-6.9	1.9	/
CC(C)CC1NC(=O)N(Cc2nc3ccccc3s2)C1=O (stereo unspecified)	-4.3	72.3*	-0.2	-11.1	-19.4	-6.5
O=S(=O)(Nc1nc2ccccc2nc1N1CCc2ccccc2C1)c1ccc(Cl)cc1	-7.1	71.9*	24.4	-35.1	-119.1	-2.8
Cc1ccccc1NC(=S)N(Cc1ccccc1)Cc1cccnc1	-12.2	-3.2	-4.8	6.7	18.1	-0.5
CCc1nnc(NC(=O)CN2CCN(Cc3cccc(F)c3)CC2)s1	0.3	52.8*	-11.1	-14.0	-1.1	-3.4
Cc1nc(SCC(=O)Nc2sccc2C(N)=O)c2c(C)c(C)sc2n1	/	8.7	36.9	18.2	-12.2	-5.5
O=C(Nc1ccc(Br)c2ccccc12)c1ccc2ccccc2c1O	2.3	55.3*	50.8*	53.8	-141.6	15.8
COC(=O)c1c(C)[nH]c(C(=O)/C=C/c2ccccc2F)c1C	-82.8	51.2*	60.5*	-137.8	-304.7	-24.7
O=C(COc1coc(CN2CCN(c3ccc(F)cc3)CC2)cc1=O)NCC1CCCO1 (stereo unspecified)	10.2	0.4	2.7	-1.4	-2.1	-6.0
CCN(CC)CCN(C(=O)c1cc2c(ccc3ccccc32)oc1=O)c1nc2cc3c(cc2s1)OCCO3	74.6*	-6.1	13.8	47.5	-19.0	-17.1
SMILES	MITF TRPM1 inh	TWEAK Fn14 block	TROY NFkB inh	Shn3 3UTR inh	HIF-2a block	LMP1 NFkB inh
O=C(NCC(=O)N1CC=C(c2ccccc2)CC1)c1ccco1	-37.5	3.3	-46.2	-12.8	-75.5	6.1
O=C(Cc1ccccc1)NNc1c2ccccc2nc2ccccc12	13.8	-48.8	-44.9	9.5	7.1	0.9
CCCNC(=O)C1(C)CCN(C(=O)c2cccc(C#N)c2)C1 (stereo unspecified)	/	-6.5	-5.3	-5.3	-4.7	/
C/C(=N\NC(=S)NC1CCCCC1)c1ccc(O)cc1	1.2	-2.9	-4.2	8.9	-147.4	-23.1
COc1cc(NC2c3ccccc3C(=O)N2c2ccc(C)cn2)cc(OC)c1OC (stereo unspecified)	/	44.2	21.8	-52.7	-211.5	-11.3
CCOCCCNC(=O)CN1C(=O)/C(=C\c2ccc(C)cc2)Sc2ccccc21	-1.6	23.6	-10.3	2.8	-32.8	69.3*
C/C(=N\NC(=S)NC1CCCCC1)c1ccccc1	11.8	46.8	54.1*	1.2	-117.0	-1.5
COc1ccc(CC(=O)N2CCCc3ccccc32)cc1	2.8	50.3*	35.5	-3.4	-34.0	1.1
CCc1ccccc1-n1ncc(C(=O)Nc2ccc(OC)cc2)c1C	-82.1	-22.0	-31.4	-40.2	-264.3	78.6*
COc1ccc(-c2nc(NC(=O)c3c(C)noc3C)sc2C)cc1	-1.0	24.7	12.7	-6.2	-12.6	23.1
CCOc1ccc2[nH]c(C)c(CN3CCCCCC3)c(=O)c2c1	8.9	-0.4	-2.8	4.5	10.6	-1.9
O=C1C=Cc2cccc3ccc(O)c1c23	7.8	12.3	18.2	52.7	23.5	43.9*
NCCOc1ccccc1-c1ccccc1	0.4	24.6	0.5	7.3	18.4	-2.8
O=C(Nc1ccn(Cc2ccccc2F)n1)c1ccc(COc2ccc(Br)cc2)cc1	3.7	51.4*	12.7	73.4	-7.4	21.5
CN(c1ccccc1)c1ccc(/C=C(/CCC(=O)O)c2nc3ccccc3s2)cc1[N+](=O)[O-]	10.8	42.0	57.0*	1.0	12.6	4.7
CCN(c1ccccc1)S(=O)(=O)c1ccc(C(=O)N(CCCN(C)C)c2nc3cc4c(cc3s2)OCO4)cc1	-3.5	-8.8	-0.6	6.1	-2.9	-5.5
COc1cc(NC(=O)c2cc(-c3ccc4c(c3)OCO4)on2)cc(OC)c1OC	40.5	35.8	4.8	41.0	-8.5	-1.1
CCOc1ccccc1Nc1cc(C)nc2ccc(C)cc12	12.6	-17.9	-1.9	39.4	15.1	-10.1
COc1ccc(-c2cc3c(=O)n(CC(=O)NCCCN4CCC(Cc5ccccc5)CC4)ncn3n2)cc1	70.8*	40.6	10.0	69.9	-5.8	15.9
Nc1cccc(C(=O)OCC(=O)Nc2cccc3c2C(=O)c2ccccc2C3=O)c1	17.5	-42.0	-15.0	-5.5	-20.8	16.4
